Only some compounds are listed: those with a hit (about 2.7% of all), similar ones and a draw of the others.
GLP1R inv ag = GLP-1 receptor (human) inverse agonism; P43220; Potency, µM (series often up to 38.3 µM), for the others: top-dose activity change, negative = inhibition, actives largely listed as inhibitors; 1.6% of 410,000 active; HEK293 GLP-1R CRE-luciferase, luminescence, 24 h; GLP-1R form is constitutively active; AID 624417; further: on the % scale 0 is the no-effect control and ±100 the full control effect; nearly all actives have a fitted effect of over 55% in size
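Inverse agonism was detected as reduced cAMP-driven luciferase luminescence after 24 h compound treatment. The cells were HEK293 clones expressing constitutively active human GLP-1R with the reporter. Reporter-only and GPR119 cell lines served as counterscreen controls.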
GLP-1R agonist = GLP-1 receptor (human) agonism; Potency, µM (top dose mostly 45.6 µM), for the others: at the highest dose activation, most hits filed as activators; HEK293 GLP-1R CRE-luciferase, luminescence, 4-6 h; cells express a hypersensitive GLP-1R form; 0.007% of 380,000 active; P43220; further: % of control where 0% means no effect
GLP1R cytotox = cytotoxicity counter-screen for GLP-1 receptor inverse agonists | Potency, µM (doses to about 38.3 µM), for the others: at the top dose activity change, negative = inhibition, usual class: inhibitors | HEK293 cAMP-luciferase reporter cells, luminescence, 24 h | 0.13% of 410,000 active;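 further: loss of luciferase light is scored as toxicity; on the % scale 0 is the no-effect control and ±100 the full control effect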
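1536-well qHTS counterscreen of the MLSMR; 200 cells/uL, 12 h pre-incubation, 23 nL cpd, 24 h at 37 deg C 5% CO2, luciferase detection reagent, 12 min RT, luminescence. Inhibition = undesired.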
rTrxR1 inhibitor = inhibitors of rat thioredoxin reductase 1. recombinant rTrxR1, NADPH fluorescence consumption, selenite substrate. Potency, µM (series often up to 114 µM), for inactives: at the top dose activity change, negative = inhibition, hits mostly inhibitors. 1% of 390,000 active. AID 588453; further: on the % scale 0 is the no-effect control and ±100 the full control effect; nearly all actives have a fitted effect of over 65% in size
Target sequence (O89049 whole entry, looked up): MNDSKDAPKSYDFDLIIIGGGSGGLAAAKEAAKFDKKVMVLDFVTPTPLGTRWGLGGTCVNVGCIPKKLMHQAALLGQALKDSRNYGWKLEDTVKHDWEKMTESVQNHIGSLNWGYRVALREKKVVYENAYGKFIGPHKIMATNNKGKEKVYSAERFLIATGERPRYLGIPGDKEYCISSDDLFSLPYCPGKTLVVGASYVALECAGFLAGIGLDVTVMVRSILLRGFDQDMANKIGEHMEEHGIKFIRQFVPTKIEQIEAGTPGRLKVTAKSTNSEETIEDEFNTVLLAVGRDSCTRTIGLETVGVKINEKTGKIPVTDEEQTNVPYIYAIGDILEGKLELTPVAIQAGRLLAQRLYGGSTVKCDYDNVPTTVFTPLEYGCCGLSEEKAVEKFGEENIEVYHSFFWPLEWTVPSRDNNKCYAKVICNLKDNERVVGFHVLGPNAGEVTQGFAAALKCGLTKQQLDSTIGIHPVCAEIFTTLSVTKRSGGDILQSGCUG
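Rat TrxR1 (90 nM in the dispensed reagent) was pre-reduced with 400 uM NADPH for 5 min at room temperature, then incubated with compound for 15 min. After 400 uM selenite was added, NADPH fluorescence (Ex 340/Em 450 nm) was followed for 8 min.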
mIDH1 inhibitor = inhibitors of human mutant IDH1 R132H | O75874 | IDH1-R132H enzyme, NADPH consumption, diaphorase/resazurin fluorescence | Potency, µM (series often up to 76.6 µM), for inactives: top-dose activity change, negative = inhibition, usual class: inhibitors | 0.093% of 390,000 active | AID 602179; further: on the % scale 0 is the no-effect control and ±100 the full control effect; nearly all actives have a fitted effect of over 65% in size
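IDH1-R132H (0.5 ug/mL dispensed) in pH 7.5 Tris buffer was preincubated 30 min with compound, then given a substrate mix of 0.016 mM NADPH and 2 mM alpha-KG for 80 min at room temperature; remaining NADPH was read by diaphorase/resazurin fluorescence.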
TrxR1 substrate = substrates of rat thioredoxin reductase 1 | O89049 | purified TrxR1 substrate turnover, NADPH consumption readout | Potency, µM (series often up to 114 µM), for the others: at the top dose activity change, negative = substrate turnover | 0.01% of 390,000 active | AID 588456; further: on the % scale 0 is the no-effect control and ±100 the full control effect; nearly all actives have a fitted effect of over 50% in size
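Rat TrxR1, dispensed at 90 nM, was prereduced with 400 uM NADPH (final) for 5 min at ~22 deg C, then incubated with compound 15 min before 400 uM selenite. A first-read NADPH fluorescence drop versus no-compound background flagged substrates.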
* marks the source's active call; other numbers are inactive results; ? = inconclusive; / = not tested or not shown; [ ] = dose if it differs, or a comment. The call rests on the fitted dose curve; in most records, active means well fitted curve in the direction sought with a large enough effect; inconclusive means small, poorly fitted or top-dose-only effect, or another doubt; inactive means no such curve, though single readings can be large; an effect the other way counts as inactive or inconclusive. Potency means the concentration at half of the fitted maximal effect.

SMILES	GLP1R inv ag	GLP-1R agonist	GLP1R cytotox	rTrxR1 inhibitor	mIDH1 inhibitor	TrxR1 substrate
COc1ccccc1-c1cc(C(F)(F)F)nc(N2CCCC2)n1	?	3.7%	17.0%	-2.2%	1.7%	4.9%
CCCCc1ccc(NC(=O)COc2cccc3c(=O)n(C)ccc23)cc1	?	/	-1.1%	14.3%[57.1 µM]	11.1%	4.8%[57.1 µM]
CC(C)(C)[C@@H]1CCC(=O)N(CC[C@H](Sc2ccccc2)c2ccccc2)CC1	4.47µM*	1.6%	?	9.6%[57.1 µM]	7.5%	6.7%[57.1 µM]
COC(=O)C1C=CC(OC2OC(COC(C)=O)C(OC(C)=O)C(OC(C)=O)C2OC(C)=O)n2c(=O)n(-c3ccccc3)c(=O)n21 (configuration not stated)	?	-5.4%	-23.9%	11.2µM*	3.4%	-3.4%
Cn1ncc2c(O/N=C(\N)c3ccc(C(C)(C)C)cc3)ncnc21	?	-1.9%	10µM*	23.1%[57.1 µM]	5.4%	6.5%[57.1 µM]
CCOC(=O)C1C(=O)C(C(=O)OCC)C(c2cccnc2)NC1c1cccnc1 (configuration not stated)	12.2%	-6.1%	-14.2%	3.16µM*	2.3%	22.3%[57.1 µM]
FC(F)(F)c1cccc(N2CCN(c3ncnc4c3nc3n4CCCC3)CC2)c1	-31.9%	/	-3.6%	1.6%	11.2%	-11.4%
O=C(NC(=S)NNS(=O)(=O)c1ccccc1)c1ccc([N+](=O)[O-])cc1	4.3%	-15.0%	-15.5%	14.1µM*	6.1%	-11.0%
CC(=O)c1ccc(NC(=O)CSc2nnc(-c3ccncc3)n2-c2ccccc2)cc1	-3.6%	0.9%	0.4%	6.5%[57.1 µM]	2.5%	-7.0%[57.1 µM]
CCC(=O)NC1CC(=O)N(c2ccc3c(c2)OCCO3)C1 (configuration not stated)	8.4%	/	3.6%	31.6%[57.1 µM]	-6.8%	8.5%[57.1 µM]
Cc1ccc(NC(=O)COC(=O)c2csc3c2CCC(C)C3)cc1S(=O)(=O)N1CCCCC1 (configuration not stated)	-5.1%	-6.6%	2.9%	2.9%	-2.6%	-8.0%
Cc1ccc(NC(=O)Nc2cccc([N+](=O)[O-])c2)cc1F	?	-2.1%	-6.8%	9.3%[57.1 µM]	3.0%	4.9%[57.1 µM]
CC(C)c1ccc2oc(-c3cc(NC(=O)c4cccnc4)ccc3Cl)nc2c1	?	/	?	30.2%	-14.2%	0.1%
Cc1ccc(Cl)cc1N1CCN(CC(=O)Nc2ccc(CN3CCCCC3)cc2)CC1	11.2µM*	-12.1%	?	-22.6%	1.8%	1.9%
CC1=C(C(=O)Nc2cccc(F)c2)C(c2ccsc2)C2=C(CC(C)(C)CC2=O)N1 (configuration not stated)	3.98µM*	14.1%	-22.5%	5.0%	-1.1%	42.3%
CC[C@H](C)[C@@H](NC(=O)O[C@@H]1C(=O)c2cc(Br)ccc2O[C@H]1c1cccc(OC)c1)C(=O)OC	?	-2.2%	0.7%	35.9%[57.1 µM]	2.4%	9.4%[57.1 µM]
CCN(C(=O)c1cc2cc(Br)cc(OC)c2oc1=O)c1ccccc1	27.1%	-3.2%	6.4%	-0.3%	-3.5%	-7.6%
O=S(=O)(c1cccs1)N1CCN(CC(O)COc2cccc(Br)c2)CC1 (configuration not stated)	8.91µM*	5.2%	-13.7%	25.3%	2.1%	-1.0%
COC(=O)c1ccc(N/C=C\C(=O)c2ccc3c(c2)OCO3)cc1	49.9%[7.66 µM]	4.9%	8.1%[7.66 µM]	27.0%[57.1 µM]	6.6%	5.8%[57.1 µM]
O=C(Nc1ccc2ccccc2c1)c1nc(S(=O)(=O)Cc2ccccc2F)ncc1Cl	/	/	/	10µM*	/	-5.1%
CCc1ccc(NC(=O)C2CCC(CNS(=O)(=O)c3cccs3)CC2)cc1 (configuration not stated)	0.6%	/	12.4%	4.5%	-5.6%	-10.0%
N=c1c2c(-c3ccccc3)c(-c3ccccc3)n(Cc3ccco3)c2ncn1CCO	?	-10.5%	7.94µM*	-34.1%	2.0%	-2.4%
CN(C)CCNC(=O)c1ccc2c(c1)N(Cc1ccc(F)cc1)CCS2	3.16µM*	-2.8%	1.4%	18.8%[57.1 µM]	0.9%	57.6%[57.1 µM]
COc1cc2c(c(OC)c1OC)-c1c(cc3c(c1OC)OCO3)CC(C)C(C)(O)C2 (configuration not stated)	/	-3.3%	/	/	/	/
CCOC(=O)N1CC=C2C(C#N)=C(N)C(C#N)(C#N)[C@H](c3ccccc3OCC)[C@H]2C1	0.0%	1.9%	0.4%	50.1µM*	-19.8%	5.2%
SMILES	GLP1R inv ag	GLP-1R agonist	GLP1R cytotox	rTrxR1 inhibitor	mIDH1 inhibitor	TrxR1 substrate
Oc1ccc(Cl)c2cccnc12	10µM*	-2.2%	6.8%	-14.6%	2.5%	-11.2%
CCOC(=O)NNC(=O)c1[nH]c2ccc(Br)cc2c1-c1ccccc1	10µM*	-0.8%	?	-7.2%	-12.0%	-11.3%
COc1cc2c(cc1OC)C(CCc1ccccc1)=NCC2	0.9%	26.2%	48.9%	89.1µM*	0.0%	369.2%
CC1(C)C2CCC1(C)C(OCCNCCOC(=O)Nc1ccccc1)C2 (configuration not stated)	11.2µM*	26.3%	0.0%	24.6%	-3.2%	-1.7%
COc1cccc(C2=Nc3cccc4cccc(c34)N2)c1	13.6%	-1.0%	-5.6%	-1.1%[57.1 µM]	22.4%	3.5%[57.1 µM]
N=c1c2c(ncn1Cc1ccco1)Oc1cc(O)ccc1C2c1ccccc1 (configuration not stated)	39.0%	6.8%	2.1%	-23.1%	5.0%	4.6%
Cc1ccccc1OCCNc1cc(N2CC(C)NC(C)C2)ccc1[N+](=O)[O-] (configuration not stated)	7.94µM*	-2.9%	?	-17.6%[57.1 µM]	-5.4%	-9.4%[57.1 µM]
c1ccc(N2CCN(c3nc4ccccc4n4cnnc34)CC2)cc1	8.9%	-1.0%	-3.4%	13.6%	8.7%	42.5%
CCCCCCCCCCCCCCCC(=O)OCC(COP(=O)(O)OCC[N+](C)(C)C)OC(=O)CCCCCCCCCCCCCCC (configuration not stated)	/	16.2%	/	/	/	/
Nc1ccc(/C=C/c2cc(Cl)nc3ccccc23)cc1	/	/	/	6.4%	/	-5.0%
O=C(COc1ccccc1Cl)Nc1cc(-c2ccccc2F)nn1-c1ccccc1	-1.0%	/	3.1%	18.4%[57.1 µM]	6.1%	-0.3%[57.1 µM]
O=C(NC(=S)Nc1ccccc1O)c1cccnc1	0.0%	-3.4%	-24.6%	19.7%	4.7%	12.8%
Cc1cccc(C)c1NC(=O)c1cc(S(=O)(=O)N2CCCc3ccccc32)ccc1F	3.16µM*	/	19.1%	12.7%[57.1 µM]	-17.2%	-3.7%[57.1 µM]

Assay outcomes deposited in PubChem by National Center for Advancing Translational Sciences (NCATS).
